Compound activity as filed in PubChem.
gsp antagonist = antagonists of gsp mutant (McCune-Albright syndrome). gsp-mutant cells, cAMP HTRF, 30 min. Potency, µM (titrated, usually from 76.9 µM), inactives show top-dose activity change, negative = inhibition, actives largely listed as inhibitors. hit rate 0.4% among 340,000. AID 624288; calls by dose curve; cell line not stated here;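 note: intracellular cAMP measured with PDE inhibitor Ro 20-1724 present during compound exposure; potency is the fitted concentration of half-maximal effect; % is set by controls: 0 for no effect and ±100 for the full control effect; nearly all actives have a fitted effect of over 65% in size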
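Cells, 2000/well, grown 16–24 h in DMEM 10% FBS with 0.5 mg/ml G418, then compounds plus […] (300 uM addition stock), 30 min at 37C. cAMP read by HTRF (cAMP-d2 and anti-cAMP antibody-K in lysis buffer) after 30 min RT.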
RXFP1 agonist = activates the human relaxin receptor RXFP1. HEK293T-RXFP1 cAMP TR-FRET, 30 min; response scale: percent of porcine relaxin response, buffer zero. Potency, µM (titrated, usually from 57.5 µM), without a hit: at the top dose activation, hits mostly activators. hit rate 0.3% among 370,000. AID 2676; active = well fitted activation curve with a large enough effect; inconclusive = small, poorly fitted or top-dose-only effect; note: potency is the fitted concentration of half-maximal effect; % is set by controls: 0 for no effect and ±100 for the full control effect; nearly all actives have a fitted effect of over 60% in size
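cAMP rise read by TR-FRET after 30 min, 37C compound exposure (up to 58 uM) in RXFP1-transfected HEK293 cells with Ro 20174 present. EC50 from Hill-equation fits, with 29 nM porcine relaxin as 100% and buffer as basal.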
Giardia kill = kills Giardia lamblia | AID 540267 | Giardia lamblia trophozoite viability | hit rate 0.15% among 340,000 | activity change, % at 7.66 µM, hits read low; in the data active = activity change below about -80%; inconclusive = between about -30% and that limit;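 note: parasites exposed to compound for two days anaerobically before the ATP read; % is set by controls: 0 for no effect and ±100 for the full control effect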
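Giardia lamblia trophozoites (100 cells/well) were incubated with compounds for 48 h at 37 deg C under anaerobic conditions. Viability was read as ATP content by one-step luminescence after 15-30 min at room temperature.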
FBPA coupling cs = coupling enzyme interference in Giardia aldolase counter-screen; coupling enzyme system counterscreen, AmpLite Red fluorescence; activity change, negative = inhibition, % at 58.2 µM, hits read low; hit rate 0.67% among 290,000; in the data active = activity change below about -30%; note: % is set by controls: 0 for no effect and ±100 for the full control effect
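Coupling enzymes only (glyceraldehyde-3-phosphate) + compound, at 57.5 uM final, 10 min RT; add substrate/coupling/AmpLite Red mix, 20 min RT; fluorescence ex 525/em 598 nm. Actives flag coupling-system interference.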
RXFP1 antag = antagonists of human relaxin receptor RXFP1; Q9HBX9; HEK293-RXFP1, relaxin-stimulated cAMP HTRF, 30 min; stronger effect = lower value; activity change, negative = inhibition, % at 57.5 µM; hit rate 0.59% among 350,000; AID 1259400;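 active = activity change of -60% or lower, but not beyond a set lower limit; inconclusive = change between -60% and -40%, or beyond the set limit; inactive = change above -40%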; note: % is set by controls: 0 for no effect and ±100 for the full control effect
gsp ag = agonists of gsp mutant (McCune-Albright syndrome) | gsp mutant cells, cAMP HTRF, 30 min | Potency, µM (top dose mostly 76.9 µM), for the others: at the top dose activation (cAMP increase), most hits filed as activators | hit rate 0.13% among 340,000; active = well fitted activation curve with a large enough effect; inconclusive = small, poorly fitted or top-dose-only effect, or another doubt; inactive = no such curve, though single readings can be large or run the other way; cell line not stated here;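 note: phosphodiesterase inhibitor Ro 20-1724 added with compounds to block cAMP breakdown; potency is the fitted concentration of half-maximal effect; nearly all actives have a fitted effect of over 60% in size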
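Cells in DMEM/10% FBS with G418 were pretreated with compounds in DMSO plus […] (300 uM stock) for 30 min at 37C. cAMP was measured by HTRF (cAMP-d2 plus anti-cAMP antibody-K) after 30 min at room temperature.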
The depositor's hits bear a star; ? = inconclusive; . = not tested or not shown; [ ] = remark or other dose. Rows were chosen to be rich in hits. Some 1.6% of all compounds tested hit in one or more screens of this group.

SMILES	gsp antagonist	RXFP1 agonist	Giardia kill	FBPA coupling cs	RXFP1 antag	gsp ag
CCN1C(=O)c2ccccc2C1Nc1cccc(OCCN2CCCCC2)c1 (stereo not given)	.	.	.	.	-7.4	.
Cc1cccc2[nH]c(CCNC(=O)C3CCC(=O)N(CCc4cccc(F)c4)C3)nc12 (stereo not given)	7.7%	1.5%	-0.8	.	25.6	-18.2%
CC(C)(C)C(=O)N1CCN(c2ccc(NC(=O)c3ccco3)cc2)CC1	-8.3%	0.6%	2.5	0.1	-82.8*	-6.0%
Nc1ccc2nc(CN3CCOCC3)[nH]c2c1	-6.8%	-3.0%	1.6	-32.4*	0.7	-58.5%
CCCC(O)(c1ccc(CC)cc1)C(CN1CCOCC1)c1ccccc1 (stereo not given)	1.5%	-2.8%	-16.5	-3.0	-62.4*	-8.8%[15.4 µM]
COc1ccc(-c2ccnc3nc(Sc4ncc(C(F)(F)F)cc4Cl)nn23)cc1	-17.4%	-2.2%	5.5	-5.9	-3.3	?
COc1ccc(C2=CC(=O)N(Nc3ccccc3)C2=O)cc1	26.1%	2.4%	?	-1.0	?	21.9%[15.4 µM]
COc1ccc(OC)c(NC(=O)COC(=O)CNC(=O)c2ccc(OC)c(OC)c2)c1	-4.9%	2.4%	7.6	0.6	-13.7	1.0%
Cc1ccc(C2=NC(C)(C)N=C2SCC(=O)Nc2ccc(Cl)cc2)cc1	-16.1%	-0.1%	-3.3	0.6	-64.2*	-26.9%
Oc1ccc2c(c1)c1c3n2CCNC3CCC1 (stereo not given)	?	-6.7%	-7.8	-6.2	-5.9	27.7%[15.4 µM]
Cc1c(C=O)c(Cl)n(C)c(=O)c1C#N	10.6%	0.4%	-5.2	-45.7*	-0.3	21.9%[15.4 µM]
COc1ccc(NC(C)C(=O)N/N=C/c2ccc([N+](=O)[O-])s2)cc1 (stereo not given)	5.5%	2.3%	-89.0*	0.7	-7.0	-6.2%[15.4 µM]
COc1ccc(-n2c(N)c(C(=O)NCc3ccco3)c3nc4ccccc4nc32)cc1	2.3%	3.4%	10.0	-7.2	-12.5	2.2%
COc1ccccc1NC(=O)Nc1nn(C)c2cccc(N(C)C)c12	-21.4%	3.7%	7.5	-33.7*	3.7	-3.8%[15.4 µM]
Cc1ccc(Cc2c(-c3ccc(C#N)cc3)nc3ccc(Br)cn23)cc1	.	.	.	.	-2.9	19.4%
CC1(OC(=O)C2CCCC2)C(=O)C=C2C=C(c3ccsc3)N(Cc3ccc4c(c3)OCO4)C=C2C1=O (stereo not given)	-8.0%	0.0%	-0.2	-6.6	.	.
C=C1C[C@]23CC[C@H]4C(CO)(CO)C[C@@H](O)C[C@@]4(C)[C@@H]2CC[C@H]1C3	.	.	.	4.6	.	.
COc1ccc(-c2[nH]ncc2Oc2ccccc2OC)c(O)c1	12.6µM*	-0.3%	-3.9	-3.6	-22.9	-11.5%
C=CCc1ccc(OCC(O)COc2ccc(CC=C)cc2OC)c(OC)c1	-6.3%	-4.7%	9.7	-3.8	-68.6*	-24.7%
COc1cccc(CNc2ccc(Br)cn2)c1O	-8.3%	-1.0%	-22.9	-4.1	3.2	5.9%
O=C(NC1CCCCC1)c1sc(=S)n2c1[nH]c(=O)c1ccccc12	44.7µM*	0.4%	-12.0	3.4	-2.5	-37.0%
Cc1[nH]c(=S)[nH]c(=O)c1Cc1ccccc1	0.2%	-0.8%	11.7	4.9	-63.3*	20.4%
Cc1cccc(OCCn2c(-c3ccco3)nc3ccccc32)c1	35.5µM*	1.2%	-1.2	.	-25.5	1.3%
CN(C)c1ccc(/C(=N\O)C(F)(F)F)cc1	39.8µM*	0.3%	-3.4	0.4	-13.7	-18.8%
C=C1C2c3ccccc3C(CC2(C)O[Si](C)(C)C)N1C(=O)OC (stereo not given)	.	.	.	-1.3	.	.
COc1ccc2nc(-c3ccco3)c(-c3ccco3)nc2c1	-13.8%	2.7%	?	-32.3*	3.2	2.4%
NN=C1c2cc(S(=O)(=O)NCCO)ccc2-c2ccc(S(=O)(=O)NCCO)cc21	.	.	-9.0	.	.	.
